What all share (test): NCI-60 one-dose screen, 48 h (100 = growth as untreated, 0 = no growth, -100 = all killed)
One experiment concerns SR leukemia. As to conditions: 10 µM unless noted.
In the next experiment the test system is RPMI-8226 leukemia. As to conditions: 10 µM.
The next experiment deals with OVCAR-8 ovarian. The settings on record: 10 µM unless noted.
In the next experiment the test system is OVCAR-5 ovarian. The settings on record: 10 µM unless noted.
A further experiment concerns OVCAR-4 ovarian. As to conditions: 10 µM unless noted.
The next experiment has as its system SK-OV-3 ovarian. As to conditions: 10 µM.
For a further experiment, the system named is IGROV1 ovarian. The settings on record: 10 µM unless noted.
In a further experiment the test system is OVCAR-3 ovarian. The settings on record: 10 µM unless noted.
The next experiment relates to HS 578T breast. As to conditions: 10 µM unless noted.
The next experiment deals with NCI/ADR-RES ovarian. As to conditions: 10 µM unless noted.
In another experiment the test system is MDA-MB-435 melanoma. As to conditions: 10 µM unless noted.
Another experiment relates to SW-620 colon. As to conditions: 10 µM unless noted.
Another experiment concerns MCF7 breast. The settings on record: 10 µM unless noted.
A further experiment deals with HCT-116 colon. As to conditions: 10 µM unless noted.
In another experiment the test system is HCC-2998 colon. The settings on record: 10 µM unless noted.
Another experiment relates to KM12 colon. As to conditions: 10 µM unless noted.
Another experiment has as its system BT-549 breast. The settings on record: 10 µM unless noted.
The subject of another experiment is T-47D breast. As to conditions: 10 µM.

The text below walks through data of PubChem BioAssay (NCI).

The panel holds about 83,000 compounds, 20% with a hit somewhere; the sample as a whole holds those more often.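 Values shown are percent growth following 48 h exposure of cells in 96-well plates to a single concentration of compound; below 10 was considered active.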 Values without a mark were called inactive. Calls of active or inactive are those of the source.

On to `CCC12CCC3c4ccc(O)cc4CCC3C1CC(O)C2O` (stereo not given), for which the growth with SR leukemia is 19.3%; with RPMI-8226 leukemia, 89%; in the experiment with OVCAR-8 ovarian, 91.5%; in the experiment with OVCAR-5 ovarian it was 103%; in the experiment on OVCAR-4 ovarian, 82.7%; in the experiment on SK-OV-3 ovarian, 98.7%. Further, the growth is 82.8% in the experiment on IGROV1 ovarian; 95.4% in the experiment with OVCAR-3 ovarian; 76.8% in the experiment on HS 578T breast; 47.1% in the experiment on NCI/ADR-RES ovarian; -2.42% (active) with MDA-MB-435 melanoma; 43% in the experiment with SW-620 colon. The growth in the experiment on MCF7 breast was 75.5%; in the experiment on HCT-116 colon, 64.6%; with HCC-2998 colon, 75.9%; with KM12 colon, 53.5%.

For `NC(=O)c1cc(I)ccc1NC(=O)COc1ccc(Cl)cc1Cl`, the growth with SR leukemia was 40.9%; with RPMI-8226 leukemia, 96.3%; in the experiment with OVCAR-8 ovarian, 102%; with OVCAR-5 ovarian, 103%; with OVCAR-4 ovarian it was 114%; in the experiment with SK-OV-3 ovarian, 90.5%. The growth with IGROV1 ovarian is 89.3%; in the experiment with OVCAR-3 ovarian, 103%; in the experiment on HS 578T breast, 106%; in the experiment on NCI/ADR-RES ovarian, 82.3%; in the experiment with BT-549 breast, 77.6%; in the experiment with MDA-MB-435 melanoma, 14.9%. Besides, the growth in the experiment with SW-620 colon is 79.6%; in the experiment with MCF7 breast, 72.2%; in the experiment on HCT-116 colon, 90.7%; in the experiment with HCC-2998 colon it was 95.3%; in the experiment on KM12 colon it was 67.8%.

In the case of `O=C(Nc1ccccc1O)c1ccc(NS(=O)(=O)c2cccc3cccnc23)cc1`, the growth with SR leukemia was 32.8%; in the experiment on RPMI-8226 leukemia, 15.3%; in the experiment on OVCAR-8 ovarian it was 23.9%; in the experiment with OVCAR-5 ovarian, 16.5%; in the experiment on OVCAR-4 ovarian it was 74.5%; in the experiment on SK-OV-3 ovarian, 64.5%. For the same compound, the growth is 58.6% with IGROV1 ovarian; 62.5% in the experiment with OVCAR-3 ovarian; 37.3% with HS 578T breast; 29.2% with NCI/ADR-RES ovarian; 55.6% with BT-549 breast; 32.6% with MDA-MB-435 melanoma. Also, the growth with SW-620 colon was 30%; in the experiment on MCF7 breast, 42.3%; in the experiment with HCT-116 colon it was 23.7%; in the experiment on HCC-2998 colon, 57.3%; in the experiment on KM12 colon it was 74.8%.

`O=[N+]([O-])c1ccc2nc(N/N=C/c3ccc(O)cc3)sc2c1`: the growth in the experiment on SR leukemia is 18.2%; in the experiment on RPMI-8226 leukemia, 28.3%; in the experiment with OVCAR-8 ovarian, 59.9%; in the experiment on OVCAR-5 ovarian it was 113%; with OVCAR-4 ovarian, 56%; with SK-OV-3 ovarian it was 82.4%. The growth was 46.6% in the experiment on IGROV1 ovarian; 51.3% in the experiment with OVCAR-3 ovarian; 83.5% with HS 578T breast; 81.7% in the experiment on NCI/ADR-RES ovarian; 35.1% in the experiment on T-47D breast; 47.7% with MDA-MB-435 melanoma. Further, the growth in the experiment with SW-620 colon was 63.7%; in the experiment on MCF7 breast, 57.9%; in the experiment with HCT-116 colon, 23.3%; with KM12 colon, 33.4%.

Turning to `Cc1cc(=O)oc2c1ccc1oc(C(=O)c3ccccc3)c(C)c12`, the growth in the experiment with SR leukemia is 60.3%; with RPMI-8226 leukemia, 69.5%; in the experiment on OVCAR-8 ovarian it was 76.2%; with OVCAR-5 ovarian it was 104%; in the experiment with OVCAR-4 ovarian, 66.8%; in the experiment on SK-OV-3 ovarian, 109%. The growth is 102% in the experiment on IGROV1 ovarian; 85.6% with OVCAR-3 ovarian; 103% in the experiment with HS 578T breast; 83.3% with NCI/ADR-RES ovarian; 76.3% in the experiment on T-47D breast; 95.8% in the experiment with MDA-MB-435 melanoma. The growth is 92.2% in the experiment with SW-620 colon, 69.4% with MCF7 breast, 83.5% in the experiment on HCT-116 colon and 73.2% in the experiment with KM12 colon.

As for `COc1cccc(OC)c1OC(=O)c1ccccc1`, the growth in the experiment with SR leukemia was 91.7%; with RPMI-8226 leukemia, 96.1%; in the experiment on OVCAR-8 ovarian it was 106%; with OVCAR-5 ovarian it was 107%; in the experiment with OVCAR-4 ovarian, 97.4%; with SK-OV-3 ovarian it was 106%. Further, the growth in the experiment on IGROV1 ovarian is 116%; in the experiment with OVCAR-3 ovarian it was 123%; in the experiment with HS 578T breast, 96.6%; with NCI/ADR-RES ovarian, 105%; with T-47D breast it was 104%; with MDA-MB-435 melanoma it was 97.5%. Also, the growth with SW-620 colon was 102%; with MCF7 breast it was 101%; in the experiment with HCC-2998 colon it was 94.3%; in the experiment with KM12 colon, 109%.

As for `COc1cc(NC(=O)COc2ccccc2)c(C(N)=O)cc1OC`, the growth in the experiment on SR leukemia was 23.3%; with RPMI-8226 leukemia it was 9.18% (active); in the experiment on OVCAR-8 ovarian, 34.2%; in the experiment with OVCAR-5 ovarian, 48.8%; in the experiment on OVCAR-4 ovarian it was 93.9%; with SK-OV-3 ovarian it was 30.4%. In addition, the growth in the experiment on IGROV1 ovarian is 43.9%; in the experiment with OVCAR-3 ovarian, 6.16% (active); in the experiment with HS 578T breast, 29.6%; in the experiment on NCI/ADR-RES ovarian it was 10.2%; in the experiment with BT-549 breast, 59.5%; in the experiment with MDA-MB-435 melanoma, -77.5% (active). Further, the growth with SW-620 colon is 26.8%; in the experiment with HCT-116 colon, 29.5%; with HCC-2998 colon, 47.1%; in the experiment on KM12 colon, 29.3%.

Take `Cc1c(C)n(CC(O)CNC2CCCCC2C)c2ccccc12` (stereo not given): the growth in the experiment with SR leukemia was 1.95% (active); in the experiment with RPMI-8226 leukemia, -10.6% (active); in the experiment on OVCAR-8 ovarian it was 4.94% (active); in the experiment with OVCAR-5 ovarian, -58.8% (active); with OVCAR-4 ovarian it was -26.2% (active); in the experiment with SK-OV-3 ovarian it was 52.9%. The growth is -73.1% (active) in the experiment with IGROV1 ovarian; -89.8% (active) in the experiment with OVCAR-3 ovarian; 28.3% in the experiment on HS 578T breast; 3.85% (active) in the experiment on NCI/ADR-RES ovarian; -10.5% (active) with T-47D breast; -67.9% (active) in the experiment on MDA-MB-435 melanoma. Also, the growth in the experiment on SW-620 colon is -77% (active); with HCT-116 colon, -81.9% (active); with KM12 colon it was -77.9% (active).

Turning to `Cc1nn(-c2ccccc2)c2nc3nc4c(c(N)c3c(-c3ccc(Cl)cc3)c12)CCC4`, the growth was -25.9% (active) with SR leukemia; 82.3% in the experiment on RPMI-8226 leukemia; 83% with OVCAR-8 ovarian; 93.2% with OVCAR-5 ovarian; 101% with OVCAR-4 ovarian; 98.6% in the experiment on SK-OV-3 ovarian. For the same compound, the growth with IGROV1 ovarian was 84.5%; with OVCAR-3 ovarian, 111%; in the experiment with HS 578T breast it was 99.5%; with NCI/ADR-RES ovarian, 95.2%; in the experiment with MDA-MB-435 melanoma, 95.1%; in the experiment with SW-620 colon, 50.8%. The growth in the experiment with MCF7 breast is 87.5%; in the experiment on HCC-2998 colon it was 109%; in the experiment on KM12 colon, 96.6%.

With `Cn1c2ccccc2c2nn(Cc3ccccc3)c(=O)nc21`, the growth was 97.7% with SR leukemia; 101% in the experiment on RPMI-8226 leukemia; 107% in the experiment on OVCAR-8 ovarian; 92.8% in the experiment on OVCAR-5 ovarian; 111% in the experiment on OVCAR-4 ovarian; 105% with SK-OV-3 ovarian. Also, the growth was 120% in the experiment on IGROV1 ovarian; 107% in the experiment on OVCAR-3 ovarian; 106% with HS 578T breast; 109% in the experiment with NCI/ADR-RES ovarian; 110% in the experiment with BT-549 breast; 112% in the experiment with MDA-MB-435 melanoma. The growth in the experiment on SW-620 colon is 99.3%; in the experiment on MCF7 breast, 95.1%; in the experiment on HCC-2998 colon, 114%; with KM12 colon, 104%.
